# PubChem BioAssay (NCATS)
# Inconclusive results are not listed. The source made the active and inactive calls. Unless noted, the call rests on the fitted dose curve; in most records, active means well fitted curve in the direction sought with a large enough effect; inconclusive means small, poorly fitted or top-dose-only effect, or another doubt; inactive means no such curve, though single readings can be large; an effect the other way counts as inactive or inconclusive.
# Test system: not listed separately
# Experiment: Cell Viability - Mesenchymal (AID 546);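 further: cells exposed to compound for 40 hours before reading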
# Conditions: mesenchymal cells viability, qHTS; series mostly up to 91.7 µM; activity change, negative = cytotoxicity: at the top concentration
# Summary of the method: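 CellTiter-Glo luminescence (intracellular ATP, 20 min room temperature) after 40 hr compound exposure at 37 °C of 1000 glomerulus-derived human kidney mesenchymal cells/well; AC50 values obtained by fitting qHTS concentration-response data to the Hill equation.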
row,SMILES,"activity change, negative = cytotoxicity"
1,O=C(O)CC(O)(CC(=O)O)C(=O)O,10.1% (inactive)
2,C=Cc1ccccc1,0.128% (inactive)
3,CN(C)Cc1ccccc1,-0.661% (inactive)
4,COC(C)=O,11% (inactive)
5,CCCCCCCCCC(=O)O,-2.49% (inactive)

# Biological target: 3',5'-cyclic-AMP phosphodiesterase 4B (Homo sapiens) (UniProt Q07343)
# Experiment: qHTS Assay for Inhibitors of PDE-IV (AID 607; active means well fitted activation curve with a large enough effect in the main read-out, with a control signal flat, not every such curve was filed as active; further: potency means the concentration at half of the fitted maximal effect; on activation (PDE inhibition): % of control where 0% means no effect)
# Conditions: HEK293 ACTOne CNG channel cells, membrane potential fluorescence; series mostly up to 22.9 µM; activation (PDE inhibition): at the top concentration
# Summary of the method: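 ACTOne HEK293 cells carry a modified cAMP-gated CNG channel and express endogenous PDE4; plated 1000 cells/well, compounds up to 22.9 uM final. Membrane-potential dye fluorescence (ex 535/em 590) was read; parental cells received 10 uM forskolin + 100 uM RO 20-1724.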
# Chain of 3',5'-cyclic-AMP phosphodiesterase 4B (Homo sapiens) (Q07343 whole entry, looked up): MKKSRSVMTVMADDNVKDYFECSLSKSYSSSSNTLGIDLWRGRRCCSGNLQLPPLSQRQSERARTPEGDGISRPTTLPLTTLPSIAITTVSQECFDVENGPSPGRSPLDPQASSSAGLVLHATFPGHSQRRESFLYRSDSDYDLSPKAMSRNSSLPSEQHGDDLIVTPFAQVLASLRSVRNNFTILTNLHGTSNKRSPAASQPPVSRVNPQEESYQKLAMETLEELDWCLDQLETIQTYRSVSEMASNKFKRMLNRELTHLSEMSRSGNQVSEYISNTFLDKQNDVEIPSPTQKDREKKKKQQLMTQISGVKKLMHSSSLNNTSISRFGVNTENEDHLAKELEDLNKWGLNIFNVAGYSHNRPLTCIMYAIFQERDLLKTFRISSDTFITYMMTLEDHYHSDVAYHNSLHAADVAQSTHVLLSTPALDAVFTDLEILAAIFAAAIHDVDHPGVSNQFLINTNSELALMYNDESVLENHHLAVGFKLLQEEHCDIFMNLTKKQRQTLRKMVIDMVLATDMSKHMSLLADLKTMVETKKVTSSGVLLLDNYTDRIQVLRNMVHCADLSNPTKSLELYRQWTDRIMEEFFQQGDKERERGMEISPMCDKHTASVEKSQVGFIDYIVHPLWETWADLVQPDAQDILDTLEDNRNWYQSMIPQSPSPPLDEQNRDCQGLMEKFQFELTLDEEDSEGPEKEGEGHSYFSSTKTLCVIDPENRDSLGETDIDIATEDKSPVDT
SMILES,activation (PDE inhibition),Potency
Cc1ccc(OC[C@H](O)[C@H](C)NC(C)C)c2c1CCC2,-19.9% (inactive),
COc1ccc2[nH]c(=O)c3c(c2c1)OC(C)(C)C=C3,0.0358% (inactive),
NCCCC(=O)O,-8.07% (inactive),
CC(=O)C1=C(O)C=C2Oc3c(C(C)=O)c(O)c(C)c(O)c3[C@]2(C)C1=O,-37.6% (inactive),
COc1cc(C[C@H]2C(=O)OC[C@@H]2Cc2ccc(OC)c(OC)c2)ccc1O,,3.79 µM (active)
O=C(O)c1cc2ccccc2c(Cc2c(O)c(C(=O)O)cc3ccccc23)c1O,-4.97% (inactive),

# Test system: not listed separately
# Experiment: Cellular Toxicity (caspase-3) HepG2 (AID 654);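 further: cells exposed to compound for 16 hours before reading; 0% = DMSO alone and 100% = caspase signal from 100 µM tamoxifen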
# Conditions: HepG2 caspase-3 activation, luminescence, 0% = DMSO only, 100% = tamoxifen; series mostly up to 92.2 µM; caspase-3 activation: at the top concentration
# Summary of the method: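 Concentration-response AC50 values reflect caspase-3/7 induction in HepG2 cells after 16 hours of compound exposure, quantified by luminescence from liberated aminoluciferin and referenced to 100 uM tamoxifen as full stimulation.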
row,SMILES,caspase-3 activation
1,O=C(O)CC(O)(CC(=O)O)C(=O)O,2.56% (inactive)
2,C=Cc1ccccc1,0.548% (inactive)
3,CN(C)Cc1ccccc1,0.354% (inactive)
4,COC(C)=O,-0.128% (inactive)
5,CCCCCCCCCC(=O)O,-0.532% (inactive)
